# Assay results: PubChem BioAssay AID652016 (National Center for Advancing Translational Sciences (NCATS), 2013)
# Results filed as inconclusive are left out. The source made the active and inactive calls. Calls follow the shape of the dose curve; as a rule, active = well fitted inhibition curve with a large enough effect; inconclusive = small, poorly fitted or top-dose-only effect; inactive = flat fitted curve, though single readings scatter.
# Target: Luciferin 4-monooxygenase (Photinus pyralis) (UniProt P08659)
# Sequence (P08659 whole entry, looked up): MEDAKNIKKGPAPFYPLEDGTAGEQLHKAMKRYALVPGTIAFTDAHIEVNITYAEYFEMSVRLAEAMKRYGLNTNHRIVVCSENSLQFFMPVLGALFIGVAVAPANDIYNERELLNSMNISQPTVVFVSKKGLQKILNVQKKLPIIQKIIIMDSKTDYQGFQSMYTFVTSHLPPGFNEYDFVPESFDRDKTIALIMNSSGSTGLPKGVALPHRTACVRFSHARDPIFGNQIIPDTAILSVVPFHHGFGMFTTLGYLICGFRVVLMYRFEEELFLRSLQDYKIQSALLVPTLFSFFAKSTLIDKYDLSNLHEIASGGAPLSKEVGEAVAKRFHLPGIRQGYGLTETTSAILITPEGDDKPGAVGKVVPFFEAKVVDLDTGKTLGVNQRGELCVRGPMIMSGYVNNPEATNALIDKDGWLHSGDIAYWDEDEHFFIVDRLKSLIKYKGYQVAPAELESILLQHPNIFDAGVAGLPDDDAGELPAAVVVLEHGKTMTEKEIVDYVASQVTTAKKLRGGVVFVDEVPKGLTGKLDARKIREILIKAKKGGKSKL
# Assay: qHTS Assay for Inhibitors of Firefly Luciferase from the GSK Published Protein Kinase Inhibitor Set
# Conditions: purified firefly luciferase, luminescence inhibition; series mostly up to 57.5 µM; activity change, negative = inhibition: at the top concentration
# From the text: FLuc (firefly luciferase) is the prototypical bioluminescent reporter gene from Photinus pyralis.[1] The enzyme catalyzes the oxidation luciferin via luciferin-AMP to produce light. FLuc is used in cell-based reporter gene-based assays for screening small molecule chemical libraries. However, small molecule luciferase inhibitors present in most large chemical libraries are often enriched in the output of high throughput screens using this reporter sometimes complicating interpretation and candidate selection.
# RLuc is a bioluminescent reporter gene luciferase from Renilla reniformis, also known as the sea pansy. RLuc uses the luciferin substrate coelenterazine. RLuc is often used in combination with the nonhomologous luciferase FLuc (firefly luciferease) as a trasfection or pathway normalization control. Recently, non-homologous reporters have been described for high throughput screening 'coincidence' reporter gene strategies.
# 1. Fan F, Wood KV (2007) Bioluminescent assays for high-throughput screening. Assay Drug Dev Technol 5: 127-136.
# 2. Thorne N, Inglese J, Auld DS (2010) Illuminating insights into firefly luciferase and other bioluminescent reporters used in chemical biology. Chem Biol 17: 646-657.
# 3. […] Chem Biol 19: 1060-1072.
# 4. Michelini E, Cevenini L, Mezzanotte L, Coppa A, Roda A (2010) Cell-based assays: fuelling drug discovery. Anal Bioanal Chem 398: 227-238.
# 5. Cheng KC, Inglese J (2012) A coincidence reporter-gene system for high-throughput screening. Nat Methods 9: 937.
# Biochemical firefly luciferase enzyme assay
# NCGC Assay Protocol Summary:
# Reagents: 50mM Tris acetate, pH 7.5; 10mM Mg acetate; 10uM D-luciferin (Sigma #L9504); 10uM ATP; 0.01% Tween-20; 0.05% BSA; 10nM P. pyralis luciferase (Sigma #L9506)
# Control compounds used were two known firefly luciferase inhibitors (compounds (2) and (5) in Auld et al., 2010), and DMSO.
# Three microliters containing firefly luciferase substrates in buffer (final concentrations: 50mM Tris acetate, pH 7.5, 10mM Mg acetate, 0.01% Tween-20, 0.05% BSA, 10uM D-luciferin, and 10uM ATP) are dispensed into each well of a Greiner white, solid-bottom 1536-well format plate using a flying reagent dispenser (FRD). These assay plates were then treated with 23nL of compound or DMSO using a Kalypsys pin tool, which allows for delivery of a 7-point interplate titration of each compound to the assay plates (quantitative HTS), with final compound concentrations ranging from approximately 60uM to 300pM. One microliter of firefly luciferase in 50mM Tris-acetate buffer was then delivered by FRD to each well for a final enzyme concentration of 10nM. Luciferase activity was then measured using an Envision plate reader (PerkinElmer), with an average incubation time of 5 min.
# % is scaled to controls: 0 for no effect and ±100 for the full control effect; potency is read from the fitted curve at half-maximal effect.
Compound,"activity change, negative = inhibition",Potency
NS(=O)(=O)c1ccc(-c2cc3ccncc3cc2OCc2ccccc2)cc1,2.83% (inactive),
Cc1ccc(NC(=O)c2ccnc(N3CCCC3)c2)cc1-c1ccc(C(=O)NCC2CC2)cc1,-8.62% (inactive),
FC(F)(F)c1cccc(Nc2nccc(-c3cnn4nc(-c5ccccc5)ccc34)n2)c1,-11.3% (inactive),
COc1ccc(Nc2ncc(-c3ccccc3)o2)cc1OC,,5.8 µM (active)
CCS(=O)(=O)c1ccc(OC)c(Nc2ncc(-c3cccc(F)c3)o2)c1,7.1% (inactive),
Cc1c2ccc(N(C)c3ccnc(Nc4cccc(S(N)(=O)=O)c4)n3)cc2nn1C,,13 µM (active)
CCn1c(-c2nonc2N)nc2c(C#CC(C)(C)O)ncc(OCC3CCCN3)c21 (stereo not given),-25.6% (inactive),
NC(=O)c1cccc(Nc2nccc(Nc3cccc4[nH]ncc34)n2)c1,,13 µM (active)
c1ccc(-c2[nH]ncc2-c2ccnc(-c3ccc(OCCN4CCOCC4)cc3)c2)nc1,2.73% (inactive),
COc1cc(C)c(N(C)C(=O)CN(C)C)cc1Nc1nc(Nc2cccc(F)c2C(N)=O)c2cc[nH]c2n1,-2.27% (inactive),
COc1cc2c(cc1Nc1nc(N3CCc4ccccc43)c3cc[nH]c3n1)N(C(=O)CN(C)C)CC2,3.81% (inactive),
Fc1ccc(Nc2nccc(-c3c(-c4ccc(C(F)(F)F)cc4)nn4ncccc34)n2)cc1F,-1.73% (inactive),
CCNC(=O)OC1CNC(C#Cc2cc3ncnc(Nc4ccc(OCc5cccc(F)c5)c(Cl)c4)c3s2)C1 (stereo not given),-14.8% (inactive),
Nc1nccc(-c2c(-c3ccc(F)cc3)ncn2C2CCC(O)CC2)n1 (stereo not given),0.209% (inactive),
O=C1Nc2ccc(I)cc2C1=Cc1cc(Br)c(O)c(Br)c1,-3.81% (inactive),
CC1=C(C(=O)Nc2ccc3[nH]ncc3c2)C(c2ccc(Cl)c(Cl)c2)CC(=O)N1 (stereo not given),7.19% (inactive),
CN(C)CCOc1ccc(-c2nc(-c3ccc4c(c3)CCC4=NO)c(-c3ccncc3)[nH]2)cc1,,14.6 µM (active)
O=C(OC1CNC(C#Cc2cc3ncnc(Nc4ccc(Cc5ccccc5)cc4)c3s2)C1)N1CCOCC1 (stereo not given),3.82% (inactive),
Cc1nnc(-c2ccc(C)c(-c3ccc(C(=O)NCc4ccc(Cl)cc4)cc3)c2)o1,3.77% (inactive),
Nc1ncnc2occ(-c3ccc(NC(=O)Nc4cccc(C(F)(F)F)c4)cc3)c12,4.49% (inactive),

Compound,"activity change, negative = inhibition",Potency
CCn1c(-c2nonc2N)nc2c(C#CC(C)(C)O)nc(OC(CN)c3ccccc3)cc21 (stereo not given),24.3% (inactive),
COc1cc2ncn(-c3cc(OC(C)c4ccccc4Cl)c(C(N)=O)s3)c2cc1OC (stereo not given),,inactive
CC(C)COC(=O)c1ccc2[nH]c(O)c(C=Nc3ccc(S(N)(=O)=O)cc3)c2c1,4.05% (inactive),
CCn1c(-c2nonc2N)nc2c(C#CC(C)(C)O)ncc(OCC3CCNCC3)c21,6.19% (inactive),
Cc1nnc(-c2cccc(-c3ccc(C(=O)NCC4CC4)cc3)c2)o1,-8% (inactive),
COc1ccc(-c2ccncc2)cc1C(N)=O,6.06% (inactive),
COc1cc2ncn(-c3cc(OCc4ccccc4C(F)(F)F)c(C(N)=O)s3)c2cc1OC,-6.98% (inactive),
COc1cc(N2CCN(C(C)C)CC2)ccc1Nc1nc(Nc2ccc(F)cc2C(=O)NCC(O)CO)c2cc[nH]c2n1 (stereo not given),21.9% (inactive),
CCn1cc(-c2ccnc3[nH]ccc23)c(-c2cccc(NC(=O)Nc3ccc(OCc4ccccc4)cc3)c2)n1,17.6% (inactive),
Nc1ncc(-c2cccc(S(N)(=O)=O)c2)c2scc(-c3ccc(F)c(Cl)c3)c12,-12.8% (inactive),
OCCCNc1nccc(-c2c(-c3ccc(F)cc3)nn3cc(C(F)(F)F)ccc23)n1,,32.6 µM (active)
Fc1ccc(-c2c(-c3ccncc3)nc3n2CCS3)cc1,-5.47% (inactive),
NC(=O)c1sc(-n2cnc3ccc(C(F)(F)F)cc32)cc1OCc1ccccc1Br,-6.69% (inactive),
Nc1nonc1-c1nc2cnccc2n1C1CCCCC1,21.4% (inactive),
NC(=O)c1ccc2c(-c3ccnc(NCCCO)n3)c(-c3ccc(F)cc3)nn2c1,-9.6% (inactive),
Fc1cccc(COc2ccc(Nc3ncncc3C#Cc3ccccc3)cc2Cl)c1,1.29% (inactive),
CCn1c(-c2nonc2N)nc2cncc(C(=O)N3CCC(N)C3)c21 (stereo not given),3.05% (inactive),
CNC(=O)c1cncc(C=Cc2ccccc2Cl)c1,,9.19 µM (active)
CCS(=O)(=O)c1ccc(OC)c(Nc2ncc(-c3cccc(OC)c3)o2)c1,-4.23% (inactive),
CCc1nccc2c1nc(-c1nonc1N)n2CC,4.72% (inactive),
